# Shown are actives, neighbours in structure and some others; about 3.4% of the full set was active somewhere.
# EWS-Fli inh: EWS/Fli transcriptional activity inhibition. A673 NR0B1-luciferase reporter, viability-normalised. inhibition, % at 12.6 µM. 350,000 compounds, 0.67% hits;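 active = mean inhibition of at least 50% after viability correction, with every replicate also passing that limit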;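 note: firefly luciferase signal divided by Alamar Blue viability fluorescence both relative to DMSO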
# Ecoli rRNA inh: selective bacterial rRNA inhibition in E. coli | E. coli WT GFP vs humanized-ribosome RFP mutants, fluorescence, 24 h; hits give low values; DMSO median 0, no signal -100 | GFP signal change (wild-type ribosome), % (no concentration beside the values) | 350,000 compounds, 1.6% hits;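 active = significant combined selectivity score with lowered wild-type GFP, culture density cut under 30%, mutant RFP and density less affected; inactive = any of these conditions unmet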
# PGC1a acetyl inh: modulators of PGC1a acetylation; U2OS PGC1a acetylation, AlphaScreen anti-acetyl-lysine; with virally co-expressed GCN5 acetyltransferase; inhibition, % at 15.6 µM; 350,000 compounds, 0.17% hits;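 active = every replicate shows inhibition of at least 40%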;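 note: 0% = neutral control wells and 100% = positive control wells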
# SIRT5 inh: blocks human SIRT5 desuccinylation of peptide; Q9NXA8; Purified SirT5, succinyl-peptide AMC, trypsin-coupled fluorescence; inhibition, % at 15 µM; 330,000 compounds, 1.1% hits; AID 652115; in the data active = inhibition above about 15%
# Target sequence (Q9NXA8 whole entry, looked up): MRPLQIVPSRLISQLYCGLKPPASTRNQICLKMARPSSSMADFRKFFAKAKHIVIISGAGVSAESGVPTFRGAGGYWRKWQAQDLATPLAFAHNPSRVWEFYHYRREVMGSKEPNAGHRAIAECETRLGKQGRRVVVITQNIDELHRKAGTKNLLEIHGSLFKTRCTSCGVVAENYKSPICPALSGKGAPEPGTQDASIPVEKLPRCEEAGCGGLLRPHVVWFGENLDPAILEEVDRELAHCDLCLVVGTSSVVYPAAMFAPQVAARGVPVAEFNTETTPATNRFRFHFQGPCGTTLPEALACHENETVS
# LGR2 inh: inhibitors of bursicon-induced Drosophila LGR2 receptor cAMP signaling | HEK293 LGR2, CRE-luciferase, bursicon-stimulated, 4 h | inhibition, % at 9.99 µM | 380,000 compounds, 0.35% hits;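 active = drop in luminescence signal, shown as inhibition above about 50% in the replicate tests, limit read from the data, passing the limit was not always enough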;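 note: agonist challenge used bursicon conditioned medium at about half maximal strength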
# PAX8 reporter: lowers PAX8-driven luciferase in RMG-I cells; RMG-I TPO-luciferase reporter, SteadyGlo, 24 h; inhibition, % at 12.6 µM; 360,000 compounds, 1.2% hits;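 active = mean replicate inhibition at least 60% with every replicate also reaching 60%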;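 note: luciferase light reporting Pax8 driven TPO promoter activity; plate controls were median of neutral control wells for no effect and mitoxantrone controls for full effect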
# * hit, by the source's call; ? = inconclusive; · = no result given.
SMILES,EWS-Fli inh,Ecoli rRNA inh,PGC1a acetyl inh,SIRT5 inh,LGR2 inh,PAX8 reporter
COc1ccc(CN(C)C[C@H]2Oc3ccc(NS(=O)(=O)c4ccccc4)cc3CC(=O)N([C@H](C)CO)C[C@H]2C)cc1,-3,1,-5,2,-15,·
O=C(NCCc1c[nH]c2ccccc12)c1ccc([N+](=O)[O-])o1,14,4,-2,-5,13,72*
CC1(C)CC(=O)C=C(NC2=CC3OC(c4ccccc4)OCC3OC2=O)C1 (stereo not drawn),0,14,·,-4,86*,?
O=C(C[C@@H]1CC[C@@H]2NC[C@H](O)COC[C@H]2O1)Nc1ccccc1,-1,0,5,3,-5,-19
CCC(=O)N1CC2(C1)CN(CC1CCOCC1)[C@@H](CO)c1c2c2ccc(OC)cc2n1C,-5,7,1,·,4,·
CC=Cc1ccc2n(c1=O)C[C@@H]1[C@@H](CO)[C@H](C(=O)N3CCc4ccccc4C3)N(C(=O)C3CC3)[C@H]21 (mixture of isomers),-2,1,·,-1,-11,-15
C[C@H]1CCCCO[C@H](CN(C)Cc2ccc(C(F)(F)F)cc2)[C@@H](C)CN([C@@H](C)CO)C(=O)c2cc(NS(=O)(=O)c3ccc(F)cc3)ccc2O1,14,0,13,23*,11,89*
CC1(C)CC[C@]2(C(=O)n3ccnc3)CC[C@]3(C)[C@H](C(=O)C=C4[C@@]5(C)C=C(C#N)C(=O)C(C)(C)[C@@H]5CC[C@]43C)[C@@H]2C1,76*,1,·,0,9,39
O=c1c2ccccc2sc2ccc(C#CC3(O)CCCCC3)cc12,89*,-15,·,·,100*,69*
COc1ccc(C)c2sc(NC(=O)CCS(=O)(=O)c3ccccc3)nc12,13,-31*,-2,-3,-2,78*
Cc1cc(C)nc(N(C#N)CC(=O)c2ccccc2)n1,·,9,11,·,1,·
O=C(c1cccc(F)c1)N1C[C@@H]2[C@H](c3ccccc31)[C@@H](CO)N2C(=O)c1ccc(F)cc1,-3,-1,6,8,0,3
O=C(N/C(=C\c1ccco1)C(=O)N1CCCCC1)c1ccc([N+](=O)[O-])cc1,0,-2,1,17*,-3,-3
O=C(C[C@@H]1CC[C@@H]2[C@H](COC[C@H](O)CN2Cc2ccccc2F)O1)N[C@H]1CCN(Cc2ccccc2)C1,18,0,0,-6,-21,20
CCS(=O)(=O)C1=NN2C(=N)/C(=C\c3ccc(OCCOc4cccc(OC)c4)c(OC)c3)C(=O)N=C2S1,-34,-9,-24,18*,-1,-29
O=C(Nc1ccccc1Cc1ccccc1)c1ccccc1NS(=O)(=O)c1ccc(Cl)s1,·,·,·,·,?,71*
COC(=O)[C@]12CCCCC=C1N(Cc1ccccc1)C(=O)[C@H](CC(=O)NCCCCc1ccccc1)C2,9,-1,·,17*,14,4
CN1CCN(c2ccc(NC(=O)COc3cccc4ccccc34)cc2)CC1,-13,-7,9,-12,-10,5
COc1ccc2c3c([nH]c2c1)[C@H](CO)N(C(=O)c1ccccc1)CC31CN(S(=O)(=O)c2cccs2)C1,4,-6,-13,·,8,·
CC(=O)Nc1ccc(C2=NNC(=Nc3cccc(S(=O)(=O)N(C)C)c3)SC2)cc1,·,·,-5,·,·,·
O=C(Cc1ccccn1)N[C@H]1CC[C@H](CCNS(=O)(=O)c2cccc(F)c2)O[C@H]1CO,6,1,7,3,10,-2
CCO[C@H]1OC(C(=O)N2CCN(Cc3ccccc3)CC2)=C[C@@H](c2ccc(C(F)(F)F)cc2)[C@@H]1CCCO,4,-44,-16,-5,18,90*
COc1ccc(-c2nc(C)ncc2-c2ccccc2)c(O)c1,1,-28*,-5,-6,-3,-29
COCC(=O)N1C[C@H](C)[C@H](OC)CN(C)C(=O)c2cc(NC(=O)C3CCC3)ccc2OC[C@@H]1C,3,0,4,24*,-7,10
COc1ccc(NC(=O)Nc2ccc3c(c2)C(=O)N([C@H](C)CO)C[C@@H](C)[C@H](CN(C)Cc2ccc(C(F)(F)F)cc2)OCCCC[C@@H](C)O3)cc1,7,2,4,6,13,51
SMILES,EWS-Fli inh,Ecoli rRNA inh,PGC1a acetyl inh,SIRT5 inh,LGR2 inh,PAX8 reporter
COc1ccc2c3c([nH]c2c1)[C@H](CO)N(Cc1ccncc1)CC31CCN(Cc2ccc(-c3ccccn3)cc2)CC1,-8,-9,6,3,9,·
CCN(CC)CCCNC(=S)N1CCN(c2nc(-c3ccc(F)cc3)cs2)CC1,61*,-52,-24,-6,11,34
Cc1nnc(NC(=O)CSc2ncnc3scc(-c4ccccc4)c23)s1,·,·,·,·,·,0
C[C@H](CO)N1C[C@H](C)[C@H](CN(C)Cc2ccncc2)Oc2ccc(NC(=O)CCN3CCOCC3)cc2C1=O,·,1,0,25*,10,-5
C[C@H](CO)N1C[C@H](C)[C@@H](CN(C)S(=O)(=O)c2cn(C)cn2)OCc2ccccc2-c2c(n(C)c3ccccc23)C1=O,-4,-10,-11,-1,3,11
CCN1[C@@H]2c3ccc(-c4cccc(F)c4)c(=O)n3C[C@@H]2[C@@H](CO)[C@@H]1C(=O)N(C)C,-4,3,·,-2,7,2
CCOC(=O)CSC1=C(C#N)C(c2ccc(Cl)cc2)CC(=O)N1 (stereo not drawn),-17,-2,4,2,-32,-7
Cn1c(SCC(=O)O)nnc1-c1ccc(NC(=O)c2ccc(Cl)c(Cl)c2)cc1,8,-2,9,16*,5,7
O=C(Nc1cccc(S(=O)(=O)N2CCCCC2)c1)c1cc2ccccc2o1,-3,-24*,-14,-3,0,-10
Cc1cc(C(=O)Nc2ccc(Cl)cc2)c(C)n1-c1ccccc1,58*,-40*,3,-1,82*,26
COc1cc([C@H]2c3[nH]c4ccccc4c3C[C@H]3C(=O)N4[C@@H](c5cc(OC)c(OC)c(OC)c5)c5[nH]c6ccccc6c5C[C@H]4C(=O)N23)cc(OC)c1OC,·,·,-29,·,·,·
Nc1nc(-c2ccc(F)cc2)cs1,-12,-20,1,0,-3,13
CCCC#Cc1ccc2c(c1)O[C@@H](CN(C)C(=O)c1ccccc1F)[C@@H](C)CN([C@H](C)CO)S2(=O)=O,11,-8,-10,20*,17,·
